# High-throughput results as filed in PubChem.
# NPC1 promoter act – activators of NPC1 promoter | Huh7 NPC1 promoter luciferase reporter, 24 h | Potency, µM (series often up to 9.22 µM), without a hit: at the top dose activation, usual class: activators | 2.4% of 320,000 active | AID 485313; note: % of control where 0% means no effect; nearly all actives have a fitted effect of over 60% in size
#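 NPC1 promoter–luciferase Huh7 cells; 24 h compound; luminescence.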
# FLuc modulator – inhibits or activates purified firefly luciferase, miR-21 counter-screen. P08659. purified FLuc, Km substrates, luminescence inhibition. Potency, µM (series often up to 57.5 µM), for the others: at the highest dose activity change, negative = inhibition, most hits filed as inhibitors. 6.9% of 360,000 active;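 note: plate controls were vehicle for no effect and reference inhibitor for full effect; nearly all actives have a fitted effect of over 55% in size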
# Target sequence (P08659 whole entry, looked up): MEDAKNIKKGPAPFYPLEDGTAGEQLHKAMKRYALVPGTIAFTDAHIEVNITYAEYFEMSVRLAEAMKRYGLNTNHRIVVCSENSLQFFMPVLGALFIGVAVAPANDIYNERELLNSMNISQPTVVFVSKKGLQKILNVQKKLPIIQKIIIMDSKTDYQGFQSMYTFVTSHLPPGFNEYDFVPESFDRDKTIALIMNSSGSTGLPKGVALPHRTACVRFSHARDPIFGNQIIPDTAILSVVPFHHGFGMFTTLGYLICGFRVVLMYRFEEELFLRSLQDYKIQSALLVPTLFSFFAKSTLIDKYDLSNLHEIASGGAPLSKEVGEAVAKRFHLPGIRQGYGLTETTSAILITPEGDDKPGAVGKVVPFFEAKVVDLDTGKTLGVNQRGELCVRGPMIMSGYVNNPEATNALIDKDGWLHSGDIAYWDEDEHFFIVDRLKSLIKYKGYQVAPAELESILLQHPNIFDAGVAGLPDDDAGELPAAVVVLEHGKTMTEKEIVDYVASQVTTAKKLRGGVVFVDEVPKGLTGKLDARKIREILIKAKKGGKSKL
#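 Purified P. pyralis luciferase (10nM final) with 10uM D-luciferin and 10uM ATP (Km levels) in 50mM Tris acetate pH 7.5, 10mM Mg acetate, 0.01% Tween-20, 0.05% BSA; qHTS 6-point titration, ~60 µM downward; luminescence read.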
# SMN2 splice up – enhancers of SMN2 splice variant expression. HEK293 SMN2-luciferase splicing reporter, luminescence, 30-36 h. Potency, µM (highest dose often 46.1 µM), for the others: at the top dose activity change, positive = activation, usual class: activators. 2.8% of 210,000 active; note: % of control where 0% means no effect; nearly all actives have a fitted effect of over 55% in size
#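 HEK293 cells carry an SMN2 […]–luciferase reporter in which exon 7 inclusion puts luciferase in frame. Cells were plated 10-12 h before compound addition, then incubated 30-36 h at 37C. ONE-Glo luminescence was read; sodium butyrate at 4.5 mM final served as control.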
# Rab9 promoter act – Rab9 promoter activation. Potency, µM (top dose mostly 9.22 µM), for inactives: at the top dose activation, negative = inhibition, hits mostly activators. 2.8% of 320,000 active. Huh7 Rab9 promoter-luciferase reporter, luminescence, 24 h; note: % of control where 0% means no effect; nearly all actives have a fitted effect of over 60% in size
#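 Stable Rab9-luc Huh7, 1500 cells/well, 2 h settle; cmpd in DMSO, 24 h, 37 °C/5% CO2; luciferase reagent 10 min RT; luminescence.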
# Luc counter – counter-screen: inhibitors of Kinase-Glo firefly luciferase. Q27757. Kinase-Glo luciferase, ATP luminescence, 8 min. 0.28% of 200,000 active. AID 1379. Potency, µM (top dose mostly 38.3 µM), for the others: at the top dose activity change, negative = inhibition, hits mostly inhibitors; note: % is set by controls: 0 for no effect and ±100 for the full control effect; nearly all actives have a fitted effect of over 60% in size
#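 Compounds were added to a substrate mix at pH 7.2 (50 mM imidazole, 10 uM ATP, within the enzyme's linear range), followed by Kinase-Glo detection reagent; luminescence was measured after 8 minutes at ambient temperature.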
# Numbers without * were called inactive; ? = inconclusive; . = not tested or not shown; [ ] = another dose, or the depositor's remark. Shown are actives, neighbours in structure and some others; about 7.3% of the full set was active somewhere. Calls come from the whole dose curve; as a rule, active = well fitted curve in the direction sought with a large enough effect; inconclusive = small, poorly fitted or top-dose-only effect, or another doubt; inactive = no such curve, though single readings can be large; an effect the other way counts as inactive or inconclusive. Potency is the fitted concentration of half-maximal effect.
SMILES,NPC1 promoter act,FLuc modulator,SMN2 splice up,Rab9 promoter act,Luc counter
COc1cc2c(cc1NC(=O)COc1ccc3ccccc3c1)oc1ccccc12,-4%,1%,-18%,11%,-4%
Brc1ccc(C2=Nn3c(nnc3-c3n[nH]c4c3CCC4)SC2)cc1,-27%,3%[2.3 µM],22µM*,-11%,1%
CC(C)CC(=O)Nc1cc2nn(-c3ccccc3)nc2cc1Cl,1.8µM*,1.5µM*,?,1.4µM*,16%
CCc1ccc(OCC(=O)NNC(=O)CNC(=O)c2ccc(Br)o2)cc1,0%,?,.,0%,.
Cc1cc2nc(-c3ccc[nH]c3=O)[nH]c2cc1C,?,0.34µM*,.,0.5µM*,.
CCOC(=O)Cc1csc(NC(=S)NC(=O)c2ccccc2Br)n1,-4%,21µM*,.,-2%,-2%
Cn1cc(C(=O)NC2CCCCC2)c(=O)c2cc(S(=O)(=O)N3CCCC3)ccc21,1%,0%,11µM*,-8%,0%
O=C(Nc1ccc(C(F)(F)F)cc1)c1ccccc1Br,22%,?,?,28%,1%
COc1ccc(/C=C/c2ccc3cccc(O)c3n2)c(OC)c1OC,3.2µM*,4.8µM*,.,2.5µM*,.
CCOC(=O)Cc1c(C)nc2c(-c3ccc(Cl)cc3)cnn2c1C,1%,27µM*,-6%,-1%,2%
COc1ccc(/C=C2\C(=O)ON=C2c2ccccc2)cc1OC,-1%,?,.,2%,.
NC(=O)[C@@H]1CC2(CC(c3cccc(NC(=O)COc4ccc(Cl)cc4)c3)=NO2)CN1C(=O)c1ccccc1 (stereo not given in full),0%,15µM*,.,0%,.
COc1cccc(NC(=O)COC(=O)c2c(F)cccc2Cl)c1,17%,?,.,?,1%
Cc1nc(-c2ccc3c(c2)OCCO3)cs1,2.8µM*,21µM*,?,3.2µM*,-7%
CC(C)(C)c1ccc(C(=O)Nc2ccccc2C(=O)NCCN2CCOCC2)cc1,29%,5.4µM*,.,8%,.
COc1ccc(/C=C2\SC(=S)N(CCCC(=O)N3CCN(C)CC3)C2=O)cc1,-4%,15µM*,.,-11%,.
Cc1ccc(-c2nn(CC(=O)NC3CCCCC3)c3c2cnc2ccccc23)cc1,.,0%,.,.,.
CCc1cc(C(=O)Nc2cnn(Cc3ccccc3C)c2)no1,.,24µM*,18µM*,.,.
Cc1ccc(NC(=O)C2CCCN(S(=O)(=O)c3ccc4c(c3)oc(=O)n4C)C2)cc1Cl (stereo not given),.,-7%,-5%,.,.
O=C(NC1CCCC1)c1cc2c(ccc3ccccc32)o1,1.4µM*,6µM*,13µM*,1µM*,-3%
COc1ccc(/C=N/NC(=O)c2cccc(NC(=O)c3ccccc3Cl)c2)c(OC)c1,10%,4.3µM*,-28%,2%,1%
N/C(=N\OC(=O)N1CCOCC1)c1ccc(Cl)cc1,21%,?,-82%,?,-11%
CC1=NN(C(N)=S)C(=O)C1N=Nc1c(Cl)cc([N+](=O)[O-])cc1Cl (stereo not given),?,13µM*,.,?,.
Brc1ccc(-c2ccc(CNCc3ccccn3)o2)cc1,24%,15µM*,.,3%,.
O=C(CCN1N=C(c2ccccc2)CCC1=O)NCCc1ccc(Cl)cc1,.,-8%,.,.,.
SMILES,NPC1 promoter act,FLuc modulator,SMN2 splice up,Rab9 promoter act,Luc counter
COc1cc(NC(=O)c2cc(C)nc3ccccc23)cc(OC)c1OC,-5%,4%,-2%,-8%,7%
Cc1cccc(-n2cc(CN(C)Cc3nccn3C)c(-c3cccc(F)c3)n2)c1,-3%,?,.,-4%,1%
CCN(CC)c1ccc(/C=N/NC(=O)c2cc(C)nc3ccccc23)cc1,2%,?,.,-5%,.
Nc1nc(-c2cccs2)cs1,?,?,-13%[9.22 µM],28%,-4%[7.66 µM]
CCCNC(=O)Cn1nc(C)c2c(C)n(-c3ccccc3)nc2c1=O,.,-4%,.,.,.
O=C(COc1ccc(-c2ccccc2)cc1)Nc1cccnc1,-12%,5.4µM*,.,-3%,.
Cc1ccc2c(c1)c(=O)c(S(=O)(=O)c1ccc(F)cc1)cn2CC(=O)Nc1ccc2c(c1)OCO2,.,-1%,3%,.,.
O=C(Nc1cnc(N2CCN(c3ccccc3)CC2)c(C(=O)O)c1)c1cccs1,.,-2%,.,.,.
O=C(CSc1nc(-c2ccccc2)no1)N1CCCCC1,.,24µM*,25%,.,.
COc1ccc2oc(-c3ccc(NC(=O)c4ccc(Cl)cc4Cl)cc3)nc2c1,.,-16%,-12%,.,.
CCOc1ccccc1N(CC(=O)Nc1ccc(OC)c(Cl)c1)S(=O)(=O)c1ccccc1,.,-7%,.,.,.
COc1ccc(Cl)cc1NC(=O)COC(=O)C1CCCCC1,-3%,15µM*,.,0%,.
C(=N\Nc1nc2ccccc2[nH]1)/c1cccc2nccnc12,-5%,?,.,-4%,.
COc1ccc(Cl)cc1NC(=O)COC(=O)C1CC1,-4%,.,.,3%,.
Cc1c(-c2nc(-c3ccccc3)no2)nnn1-c1ccc(F)c(Cl)c1,.,-3%,.,.,.
O=C(Nc1cccc(Cl)c1Cl)c1cc(S(=O)(=O)N2CCCc3ccccc32)ccc1F,.,-5%,.,.,.
S=C(c1ccc(-c2ccc(Cl)c(Cl)c2)o1)N1CCOCC1,2.2µM*,2.7µM*,11µM*,1.8µM*,1%
CC(=C\c1ccco1)/C=C1/SC(=S)N(CC(=O)O)C1=O,2%,17µM*,.,16%,.
CSc1nsc(SC)c1C(=O)Nc1ccc(C(C)(C)C)cc1,16%,11µM*,.,13%,.
Clc1ccc(SCc2cn3ccsc3n2)cc1,2.8µM*,11µM*,25%,4µM*,-5%
CCc1ccccc1NC(=O)c1ccc(Cn2nc(N3CCN(c4ccccc4)CC3)ccc2=O)o1,.,5%,.,.,.
Cc1ccc2nc(-c3ccccc3C)oc(=O)c2c1,-2%,6µM*,.,1%,.
Cc1ccc2nc(NC(=O)COC(=O)CSc3nc(C)cc(C)n3)sc2c1,?,?,21%,?,-10%
Cc1occc1C(=O)N/N=C/C=C/c1ccc(N(C)C)cc1,4.5µM*,24µM*,.,2.5µM*,.
Cc1ccc(N(CC(=O)NCCc2ccc(Cl)cc2)S(=O)(=O)N(C)C)cc1,.,-4%,.,.,.
SMILES,NPC1 promoter act,FLuc modulator,SMN2 splice up,Rab9 promoter act,Luc counter
O=[N+]([O-])c1ccc(O)c(/C=N/n2c(CO)nc3ccccc32)c1,1%,-9%,.,-5%,.
Cc1nn(C)cc1CNC(=O)Nc1cccc(Cl)c1,?,?,?,3.5µM*,-3%
O=C(COC(=O)CCN1C(=O)/C(=C\C=C\c2ccccc2)SC1=S)Nc1cc(F)ccc1F,-2%,13µM*,-14%,-7%,-1%
CC(C)CN(CCCNC(=O)Cn1ncc2c3ccccc3n(C)c2c1=O)CC(C)C,.,0%,1%,.,.
CCOc1cc2sc(N3CCC(C(=O)Nc4cc(C)cc(C)c4)CC3)nc2cc1Br,.,-1%,.,.,.
O=C(Nc1cccc(C(F)(F)F)c1)c1ccc(Cn2cc(Br)cn2)o1,22%,-4%,-44%,-1%,2%
O=C(CN1C(=O)/C(=C/c2ccco2)SC1=S)Nc1ccc(O)c(C(=O)O)c1,-2%,?,.,9%,.
Oc1ccccc1C1CC(c2cccs2)=NC(c2ccc(Cl)cc2)N1 (stereo not given),19%,?,.,?,2%
COc1ccc(-c2nc3c4ccccc4n(CC(=O)N4CCN(c5ccccc5F)CC4)c(=O)n3n2)cc1,.,-5%,.,.,.
COc1ccc(-n2nc3cc(C)c(N)c(Br)c3n2)cc1,2.8µM*,1.1µM*,7.9µM*,1.3µM*,-2%
O=C(NCCn1ccc2ccccc21)c1ccc2c(c1)OCO2,0.89µM*,6.7µM*,8.9µM*,1.1µM*,-3%
